In PubChem BioAssay AID2642 (Johns Hopkins Ion Channel Center, 2010):
Among all 310,000 compounds or so, about 3,900 (1.3%) were called active.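 How the source made its calls: active means compounds whose thallium flux B-score, printed positive for inhibition, exceeds three library SD while starting fluorescence stays within three; inactive means the rest.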 The list comes from a sample in which actives are over-represented; it also holds similar structures and randomly drawn compounds.

What follows are compounds tested against Potassium voltage-gated channel subfamily KQT member 1 (Homo sapiens) (UniProt P51787) (assay: inhibitors of human KCNQ1 channel, primary screen, cell-based, thallium flux, high-throughput (AID 2642;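 further: channel opened by potassium depolarization with thallium stimulus after 20 min compound exposure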)). Conditions: CHO-K1 KCNQ1, FluxOR thallium flux fluorescence, at 10 µM; active compounds read high.
Chain of Potassium voltage-gated channel subfamily KQT member 1 (Homo sapiens) (P51787 whole entry, looked up): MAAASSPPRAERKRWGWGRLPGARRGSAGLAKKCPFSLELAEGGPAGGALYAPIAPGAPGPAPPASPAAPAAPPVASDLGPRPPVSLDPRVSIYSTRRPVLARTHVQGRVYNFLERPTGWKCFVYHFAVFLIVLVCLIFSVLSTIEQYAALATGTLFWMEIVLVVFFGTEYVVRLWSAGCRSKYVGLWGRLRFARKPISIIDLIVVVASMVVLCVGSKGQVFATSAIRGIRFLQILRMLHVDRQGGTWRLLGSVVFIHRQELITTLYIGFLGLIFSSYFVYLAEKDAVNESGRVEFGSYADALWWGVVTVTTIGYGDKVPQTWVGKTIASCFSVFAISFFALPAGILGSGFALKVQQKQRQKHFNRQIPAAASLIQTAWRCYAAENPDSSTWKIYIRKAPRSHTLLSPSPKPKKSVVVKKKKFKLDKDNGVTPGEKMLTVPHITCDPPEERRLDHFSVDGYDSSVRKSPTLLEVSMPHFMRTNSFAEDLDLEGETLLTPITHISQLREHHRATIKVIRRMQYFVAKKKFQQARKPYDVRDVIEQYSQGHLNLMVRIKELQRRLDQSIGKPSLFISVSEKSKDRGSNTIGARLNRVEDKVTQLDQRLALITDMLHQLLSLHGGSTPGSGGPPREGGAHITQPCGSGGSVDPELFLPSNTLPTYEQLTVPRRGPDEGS
With `CCCc1nnc(SCC(=O)Nc2ccc(C(=O)OCC)cc2)o1` the B-score was “inactive”.
`Cc1cc(-c2ccc(C)c(S(=O)(=O)Nc3ccc(S(N)(=O)=O)cc3)c2)on1` was tested, and the B-score was “inactive”.
`CC(=O)N1c2ccc(S(=O)(=O)N3CCCC(C(=O)NCc4ccc(Cl)cc4)C3)cc2CC1C` (configuration not stated) was tested, and the B-score was “inactive”.
For `Cc1cc(C)cc(OCC(=O)Nc2ccc(S(=O)(=O)Nc3ccccn3)cc2)c1`, the B-score was “inactive”.
In the case of `CCOC(=O)N1CCN(C(=O)c2ccc(S(=O)(=O)Nc3cccc(C(F)(F)F)c3)cc2)CC1`, the B-score is reported as “inactive”.
In the case of `Cc1ccc(NC(=O)CC(=O)Nc2ccc(C)cc2)cc1`, the B-score is reported as “inactive”.
In the case of `N#Cc1c(-c2ccccc2)nc(SCc2ccc([N+](=O)[O-])cc2)[nH]c1=O`, the B-score is reported as “inactive”.
With `Cc1ccccc1OCC(=O)Nc1ccc(S(=O)(=O)N2CCOCC2)cc1` the B-score was “inactive”.
For `O=C(Nc1ccc(Cl)c(Cl)c1)N1CC=C(c2ccccc2)CC1`, the B-score was 11 (active).
For `COC(=O)c1cc(NC(=O)c2cc(C(C)(C)C)nn2Cc2cccc(C)c2)ccc1N1CCOCC1`, the B-score was 6 (active).
For `COc1cc(OC)cc(C(=O)NC(=S)N2CCN(c3ccc(C(F)(F)F)cc3[N+](=O)[O-])CC2)c1`, the B-score was “inactive”.
In the case of `Cc1nc(-c2ccc(Cl)cc2)sc1C1(C)CC(c2ccc(Br)cc2)=NO1` (configuration not stated), the B-score is reported as “inactive”.
In the case of `CCc1ccc(CN(C)C(=O)C2CCC(=O)N(Cc3cccc(OC)c3)C2)nc1` (configuration not stated), the B-score is reported as “inactive”.
`C/C(N)=C(/C#N)C(=O)COC(=O)c1cc(-c2ccc(C)cc2)nc2ccccc12` was tested, and the B-score was “inactive”.
`CSCCC(NS(=O)(=O)/C=C/c1ccccc1)C(=O)N1CCC(C)CC1` (configuration not stated) was tested, and the B-score was “inactive”.
With `S=C(NCCc1ccccc1)Nc1ccccc1` the B-score was “inactive”.
For `CCOc1ccc(S(=O)(=O)N2CCN(C(=S)NCC3CCCO3)CC2)cc1` (configuration not stated), the B-score was “inactive”.
With `CCOc1ccc(CN(Cc2ccco2)S(=O)(=O)c2ccc(-n3cnnn3)c(OC)c2)cc1` the B-score was “inactive”.
`CN1CCN(NC(=O)Nc2ccc(Br)cc2)CC1` was tested, and the B-score was “inactive”.
`O=C(CC1C(=O)NCCN1Cc1ccc(-c2ccccc2)cc1)NCc1ccncc1` (configuration not stated) was tested, and the B-score was “inactive”.
`C=CCC1(CC=C)CCCN1C(=O)CC1C(=O)NCCN1Cc1ccccc1OC` (configuration not stated) was tested, and the B-score was “inactive”.
With `CC(C)N(C(=O)Cn1cc(S(=O)(=O)CC(=O)N2CCOCC2)c2ccccc21)C(C)C` the B-score was “inactive”.
For `O=S(=O)(Nc1ccccc1Br)c1cccs1`, the B-score was “inactive”.
`CCOC(=O)c1c(NC(=O)C(C)Sc2c[nH]c3ccccc23)sc2c1CCC2` (configuration not stated) was tested, and the B-score was 12 (active).
In the case of `Cc1cccc(NC(=O)c2ccc([N+](=O)[O-])o2)c1`, the B-score is reported as “inactive”.
`Cc1cccc(C(=O)NNC(=O)CSc2nnc(C(C)C)n2C)c1` was tested, and the B-score was “inactive”.
`COc1cccc(COC(=O)C2CCN(S(=O)(=O)c3cccs3)CC2)c1OC` was tested, and the B-score was “inactive”.
`COc1ccc(Cl)cc1NC(=O)C(C)N1CCc2ccccc21` (configuration not stated) was tested, and the B-score was 7 (active).
With `CC1CCCN(S(=O)(=O)c2ccc(N(C(=O)c3cnccn3)C(C(=O)NC3CCCCC3)c3cccs3)cc2)C1` (configuration not stated) the B-score was “inactive”.
With `NC(=O)C1CCN(C(=O)c2ccc3c(=O)n(Cc4cccc(Br)c4)c(=S)[nH]c3c2)CC1` the B-score was “inactive”.
With `COc1ccc(CCNC(=O)C(=O)NCC2OCCN2S(=O)(=O)c2ccc(OC)c(C)c2)cc1` (configuration not stated) the B-score was “inactive”.
With `Cc1ccc(OCC(=O)Nc2ccccc2C(=O)NC2CC2)cc1C` the B-score was “inactive”.
With `CCN1CC=C2C(C#N)=C(N)C(C#N)(C#N)[C@H](c3ccoc3)[C@H]2C1` the B-score was “inactive”.
`Cc1cccc[n+]1CC(=O)c1ccccc1` was tested, and the B-score was “inactive”.
`O=C(O)c1ccc(N/N=C/c2cn(-c3ccccc3)nc2-c2cccs2)cc1` was tested, and the B-score was “inactive”.
For `CC(C)CN(Cc1c(O)ccc2c(=O)c(-c3ccccc3)coc12)CC(C)C`, the B-score was “inactive”.
`Cc1ccc2nc(-c3ccncc3)cc(C(=O)Nc3ccc(OC(F)F)cc3)c2c1` was tested, and the B-score was “inactive”.
For `CCN1CCN(CCNC(=O)c2ccc3c(c2)NC(=O)/C(=C\c2ccc(OC)c(OC)c2)S3)CC1`, the B-score was “inactive”.
In the case of `CC(=O)N1CCCc2cc(S(=O)(=O)N3CCCC(C(=O)N4CCN(c5cccc(Cl)c5)CC4)C3)ccc21` (configuration not stated), the B-score is reported as 8 (active).
`COc1ccccc1CC(=O)NCCc1c[nH]c2ccccc12` was tested, and the B-score was “inactive”.
In the case of `N#C/C(=C/c1ccc(N2CCOCC2)o1)C(=O)N1CCOCC1`, the B-score is reported as “inactive”.
For `CC1CCC2(CC1)NC(=O)N(CC(=O)c1cccn1C)C2=O` (configuration not stated), the B-score was 7 (active).
In the case of `Clc1ccc(CSc2nnc3c(n2)[nH]c2ccccc23)cc1`, the B-score is reported as “inactive”.
`CCOC(=O)c1cn(CC)c2cc(F)c(F)cc2c1=O` was tested, and the B-score was “inactive”.
In the case of `O=C(NCc1ccncc1)NC12CC3CC(CC(C3)C1)C2`, the B-score is reported as “inactive”.
In the case of `C=C(C)CNC(=O)c1ccc(OC2CCN(C(=O)COC)CC2)cc1`, the B-score is reported as “inactive”.
In the case of `O=C(NCc1ccccc1Cl)C1CCN(S(=O)(=O)N2CCOCC2)CC1`, the B-score is reported as “inactive”.
With `CC(NC(=O)Cn1cc(C(F)(F)F)cc(Cl)c1=O)c1ccccc1` (configuration not stated) the B-score was “inactive”.
For `CCN(CC)CCN(C(=O)c1ccc(N2C(=O)CCC2=O)cc1)c1nc2cc3c(cc2s1)OCO3`, the B-score was “inactive”.
With `CCCNC(=O)c1ccc(N2CCC3(CC2)CC(c2cccc(Br)c2)=NO3)c(NC(=O)c2ccco2)c1` the B-score was 6 (active).
With `CCC(=O)c1ccc(OCC(O)Cn2nc(C)c(C(C)=O)c2C)cc1` (configuration not stated) the B-score was “inactive”.
In the case of `O=C(Nc1ncc([N+](=O)[O-])s1)C1COc2ccccc2O1` (configuration not stated), the B-score is reported as “inactive”.
With `CCOc1cccc(=O)c2c(C)n(CC3CCCO3)c(C)c12` (configuration not stated) the B-score was “inactive”.
With `CC(C)(C)c1ccc(/C=C/C(=O)NC2CCS(=O)(=O)C2)cc1` (configuration not stated) the B-score was “inactive”.
With `CC(C)c1ccccc1OCC(O)CN(CC(O)COc1cccc2ccccc12)C(C)C` (configuration not stated) the B-score was 6 (active).
For `O=C(Nn1c(SCc2ccc([N+](=O)[O-])cc2)nc2ccccc2c1=O)c1ccc(F)cc1`, the B-score was 9 (active).
In the case of `CC(C)(C)c1ccc(SCCc2ccncc2)cc1`, the B-score is reported as “inactive”.
In the case of `O=C1c2cccc3c([N+](=O)[O-])ccc(c23)C(=O)N1CC1CCCO1` (configuration not stated), the B-score is reported as 6 (active).
In the case of `Cc1nnc(SCC(=O)Nc2ncc3c(n2)CC(C)(C)CC3=O)s1`, the B-score is reported as “inactive”.
With `Cc1cccc(NC(=O)CSCC(=O)Nc2nnc(C3CC3)s2)c1` the B-score was “inactive”.
In the case of `Cc1cc(C)cc(N(CC(=O)NCC2CCCO2)S(=O)(=O)c2c(C)noc2C)c1` (configuration not stated), the B-score is reported as “inactive”.
With `NS(=O)(=O)c1ccc(CCNC(=O)CNC(=O)Cc2ccccc2)cc1` the B-score was “inactive”.
For `CC1(C(=O)N/N=C/c2cc3c(cc2Br)OCO3)CC1(Br)Br` (configuration not stated), the B-score was 9 (active).
`O=C(/C=C/c1ccc(F)cc1)Nc1cccc(S(=O)(=O)Nc2cccc(C(F)(F)F)c2)c1` was tested, and the B-score was “inactive”.
With `Cc1cc2nc3c(=O)n(Cc4ccccc4)c(=O)[nH]c3nc2cc1N` the B-score was 8 (active).
`Cc1c(Cl)cccc1NC(=O)NCCCN1CCCC1=O` was tested, and the B-score was “inactive”.
For `NC(=O)c1cc(-c2cccnc2)nc2ccc(Br)cc12`, the B-score was “inactive”.
